hcDAF-12 act: activates DAF-12 receptor from parasite H. contortus; HEK293 hcDAF-12 lit1-tk-luc reporter, luminescence; 0% DMSO, 100% Δ7-dafachronic acid; activation, % at 6.8 µM; actives 1.4% (n = 370,000); AID 652067;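 active means activation above the mean of all tested compounds plus 3 SD, cut at about 5.5% in these data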
Rev-erbA mod: modulators of human Rev-erb alpha DNA binding. P20393. Rev-erbα–FITC-DNA binding, fluorescence polarization, 90 min. activity, % at 10 µM. actives 0.79% (n = 370,000). AID 1259318;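 active means activity above about 14%, limit read from the data; passing the limit was not always enough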
ssDAF-12 act: S. stercoralis DAF-12 activation, primary screen; HEK293 ssDAF-12/GRIP1 lit1-tk-luc reporter, luminescence; % of 3 µM dafachronic acid response; activation, % at 6.8 µM; actives 1% (n = 370,000); AID 652126;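 active means activation above the mean over all tested compounds plus 3 SD, cut at about 0.9% in these data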
hgDAF-12 ag: hgDAF-12 agonism, primary luciferase screen. HEK293 GAL4-hgDAF12 UAS-luciferase reporter, agonist luminescence; normalized to butyrate control. activation, % at 6.8 µM. actives 1.8% (n = 370,000);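 active means activation above a cutoff set at the mean of all screened compounds plus 3 SD, cut at about 10% in these data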
DAX1 inh-1: blocks DAX1 repression of SF-1 activated StAR promoter; actives 1.1% (n = 370,000); HEK293T StAR-luciferase reporter, SF-1/DAX-1 repression relief; inhibition, % at 6.8 µM;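 active means inhibition above the mean over all tested compounds plus 3 SD, cut at about 3.6% in these data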;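 further: higher inhibition means more luminescence from relief of DAX-1 repression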
DAX1 inh-2: inhibits human nuclear receptor DAX1; inhibition, % at 6.75 µM; HEK293 Gal4-DAX1 luciferase reporter, luminescence; actives 0.99% (n = 340,000); AID 504766;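 active means inhibition above the mean over all tested compounds plus 3 SD, cut at about 4.2% in these data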;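 further: inhibition shows as a rise in luminescence from relieved DAX1 repression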
Target sequence (P51843 207-470 limits assumed): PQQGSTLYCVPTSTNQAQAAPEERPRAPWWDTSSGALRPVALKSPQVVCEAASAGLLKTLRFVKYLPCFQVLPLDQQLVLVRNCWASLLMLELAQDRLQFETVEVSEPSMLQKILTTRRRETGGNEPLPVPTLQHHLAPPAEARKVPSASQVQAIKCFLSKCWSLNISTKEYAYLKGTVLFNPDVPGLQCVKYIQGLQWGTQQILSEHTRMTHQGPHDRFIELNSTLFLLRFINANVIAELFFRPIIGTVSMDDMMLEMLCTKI
NR1D1 mod conf: Rev-erb alpha (human) modulation, hit confirmation; AID 1259319; shares compounds with Rev-erbA mod; Rev-erb alpha FITC-DNA binding, fluorescence polarization, 90 min; activation, % at 25 µM; actives 61% (n = 3,000);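 active means activation at or above a set limit, or at least 3 SD above the negative control mean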
RORg DNA counter: RORgamma DNA-binding activity, dose-response counter-screen; actives 8% (n = 910); IC50, µM; AID 1259320; purified RORgamma protein-FITC-DNA binding, fluorescence polarization; shares compounds with Rev-erbA mod;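 active means Compounds whose fitted half-maximal concentration for disrupting protein-DNA binding is below 10 micromolar; the record names Rev-erb in its text, so the target is in doubt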
Large screens that a line does not name were inactive (follow-up assays come after a bar, where shown). The list is not random: actives were taken first. Their share in the collection is about 4.8%.

COc1cccc(OCC(=O)O/N=C(\N)c2ccncc2)c1	none
CCOC(=O)Nc1ccc2c(COC(=O)CNS(=O)(=O)c3cccc(Br)c3)cc(=O)oc2c1	Rev-erbA mod 75.7 | NR1D1 mod conf 43.1
CCOC(=O)c1sc(NC(=O)CSc2nc3c(cc2C#N)CCCCC3)c(C#N)c1C	Rev-erbA mod 30.4 | NR1D1 mod conf 19.8
COC(=O)c1sc2nc(SCc3ccccc3C)n(N)c(=O)c2c1C	Rev-erbA mod 107.4 | NR1D1 mod conf inactive
CCCC1CCc2c(sc(NC(=O)c3cccs3)c2C(N)=O)C1 (stereo not drawn)	Rev-erbA mod 25.6 | NR1D1 mod conf inactive
Cc1ccc(-n2c(C)cc(C(=O)CSc3nncs3)c2C)cc1	none
Cc1ccc2nc(-c3ccc(C#N)cc3)c(Cc3ccccn3)n2c1	none (no result: DAX1 inh-2)
COC(=O)c1sccc1NC(=O)Nc1cc(C)cc(C)c1	none
Cc1cccn2c(=O)c3cc(C(=O)NC4CCS(=O)(=O)C4)n(Cc4ccccc4)c3nc12 (stereo not drawn)	Rev-erbA mod 43.6 | NR1D1 mod conf inactive
O=C(NCCc1ccccc1)OCc1cn(Cc2ccccc2F)nn1	none (no result: DAX1 inh-2)
CC(C)=CC(=O)NCC1CCN(C(=O)C(=O)c2cc3ccccc3o2)CC1	none (no result: DAX1 inh-2)
O=C(Nc1nc(-c2ccccc2)c(C(=O)c2ccccc2)s1)c1ccc(S(=O)(=O)N2CCCCC2)cc1	hcDAF-12 act 6.5, Rev-erbA mod 23 | NR1D1 mod conf 85 | RORg DNA counter inactive
CCCCNc1ccc2c(c1)OC[C@H](Cc1ccccc1)NS2(=O)=O	none (no result: DAX1 inh-2)
COc1cc(N=Nc2ccc(C)cc2S(N)(=O)=O)c(C)cc1N	Rev-erbA mod 25 | NR1D1 mod conf 21
N#Cc1cc(F)cc(OC[C@@H](O)CN2CCC(C(O)(c3ccccc3)c3ccccc3)CC2)c1	none (no result: DAX1 inh-2)
CCOc1ccc(-c2csc(NC(=O)c3cccc(N4C(=O)CCC4=O)c3)n2)cc1	Rev-erbA mod 24 | NR1D1 mod conf 14
COC(=O)[C@]12C[C@H](CC(=O)NCC34CC5CC(CC(C5)C3)C4)C(=O)N(Cc3ccccc3)C1=C[C@H](C1CCCC1)O[C@@H]2C	none (no result: DAX1 inh-2)
CCN1/C(=C/c2ccc3cc(C)ccc3[n+]2CC)Sc2ccccc21	Rev-erbA mod 111 | NR1D1 mod conf 101 | RORg DNA counter inactive
O=C(CSc1ncnc2c1oc1ccccc12)Nc1cccc(Cl)c1	Rev-erbA mod 430 | NR1D1 mod conf 371 | RORg DNA counter inactive
O=C(OCC(=O)N1CCCCC1)c1c[nH]c2ccccc12	none
CC(C)(C)C(=O)Nc1cc(S(=O)(=O)N2CCCCC2)ccc1N1CCCCC1	Rev-erbA mod 39 | NR1D1 mod conf 38 | RORg DNA counter inactive
CN(C)c1ccc(/C=C(\C#N)C(=O)Nc2nc3c(s2)CCN(Cc2ccccc2)C3)cc1	Rev-erbA mod 28 | NR1D1 mod conf 22
COc1ccc(OC)c(Nc2ncnc3ccc(Br)cc23)c1	Rev-erbA mod 59 | NR1D1 mod conf 29
Oc1ccccc1N=Nc1nc(-c2ccccc2)c(-c2ccccc2)[nH]1	Rev-erbA mod 25 | NR1D1 mod conf 33 | RORg DNA counter inactive
O=C(Nc1ccc2c(c1)COC2=O)c1ccc(Cl)c(Cl)c1	Rev-erbA mod 48 | NR1D1 mod conf 27
COC(=O)c1cc2c(c3c4ccccc4n(S(=O)(=O)c4ccc(OC)cc4)c13)C(=O)N(Cc1ccc(N(C)C)cc1)C2	none (no result: DAX1 inh-2)
COc1ccc(-c2cccc3c4c([nH]c23)[C@@H]2C[C@H]3[C@@H](C(=O)N2CC4)[C@H](C)ON3C)cc1	none (no result: DAX1 inh-2)
CC1Cc2ccccc2N1C(=O)COC(=O)c1cc(Br)ccc1O (stereo not drawn)	Rev-erbA mod 35 | NR1D1 mod conf 25
Cc1ccc2[nH]c(=O)c3cc(C(=O)N(C)C4CCCCC4)sc3c2c1	Rev-erbA mod 20.8 | NR1D1 mod conf inactive
